This note sets out measurements from PubChem BioAssay AID1259421 (Broad Institute, 2018).

Several values for one entry are separate records, joined by “and”; a condition that tells them apart may be missing. Equal entries are not always repeated. About 610 (9.5%) of roughly 6,400 compounds were called active. No stated cut-off is given here; in the data, active means activity change below about -70%; inconclusive means no clear call, values can overlap the other calls; inactive means above that. Shown is part of a subset that was picked to be rich in actives. Some structures have more than one record in an assay (separate samples or runs), and their calls can disagree.

The assay is described as follows: Toxoplasma gondii ME49Luc growth in HeLa cells, luciferase, no IFN-y, primary screen (AID 1259421). The conditions noted are these: T. gondii ME49Luc in HeLa, 72 h, stronger effect = lower value, concentration not given here.
Turning to `CC(C)(C)NC(=O)[C@H]1CCC2C3CC[C@H]4NC(=O)C=C[C@]4(C)C3CC[C@@]21C` (stereo partly drawn), the activity change, negative = inhibition was -5.92% (inactive).
As to Ac-PHSCN-NH2, the activity change, negative = inhibition is 12.4% (inactive).
Consider `OCCOCCN1CCN(Cc2cccc(Oc3ccccc3)c2)CC1`, for which the activity change, negative = inhibition is 8.65% (inactive).
`CC(C)n1c(/C=C/[C@@H](O)C[C@@H](O)CC(=O)O)c(-c2ccc(F)cc2)c2ccccc21`: the activity change, negative = inhibition is -79.8% (active) and 10.3% (inactive).
For the compound `COc1ccc(-c2cc(=O)c3c(O)c(OC)c(OC)c(OC)c3o2)cc1OC`, the activity change, negative = inhibition is -10.2% (inactive).
As for `Cc1onc(-c2ccccc2)c1C(=O)NC1C(=O)N2[C@@H]1SC(C)(C)[C@@H]2C(=O)O` (stereo partly drawn), the activity change, negative = inhibition was 8.03% (inactive).
With `CC(O)CCCCn1c(=O)c2c(ncn2C)n(C)c1=O` (stereo not drawn), the activity change, negative = inhibition is -6.61% (inactive).
For the compound `NC(=O)Nc1cc(-c2cccc(F)c2)sc1C(=O)N[C@H]1CCCNC1`, the activity change, negative = inhibition was -74.8% (active) and -87.7% (active).
Take `C[C@@]12CCc3occc3[C@H]1CC[C@@]13C[C@@H](CC[C@H]12)[C@@](O)(CO)C3`: the activity change, negative = inhibition is 14.1% (inactive).
The value for `Cc1cc(S(=O)(=O)O)c2c(C)ccc(C(C)C)cc1-2` was 0.707% (inactive).
In the case of `CC1CCC(C(=O)N(c2cc(C#CC(C)(C)C)sc2C(=O)O)C2CCC(O)CC2)CC1` (stereo not drawn), the activity change, negative = inhibition is 16.2% (inactive).
Next, `CCCCCN=c1ccn(Cc2ccccc2)c2ccccc12`: -3.35% (inactive); `C[C@]12CC[C@H](O)CC1=CCC1C2CC[C@]2(C)C(n3cnc4ccccc43)=CCC12` (stereo partly drawn): -67.5% (inactive); `Cc1ccc(NC(=O)c2ccc(CN3CCN(C)CC3)cc2)cc1Nc1nccc(-c2cccnc2)n1`: 3.71% (inactive) and 10.8% (inactive) and -1.32% (inactive).
In the case of `CN1C2CCC1CC(OC(=O)c1c[nH]c3ccccc13)C2` (stereo not drawn), the activity change, negative = inhibition is 2.23% (inactive).
`CC1CN(CCCn2c3ccccc3c3ccccc32)CC(C)N1` (stereo not drawn): the activity change, negative = inhibition is -30.6% (inactive).
For `O=C1Cc2c([nH]c3ccc([N+](=O)[O-])cc23)-c2ccccc2N1`, the activity change, negative = inhibition was -78% (active).
As to `COC1=CC(=O)C(=O)C/C1=C\C=C\c1ccccc1`, the activity change, negative = inhibition was -4.53% (inactive).
Turning to `O=C(O)/C=C/c1ccc(-c2ccc(O)c(C34CC5CC(CC(C5)C3)C4)c2)cc1`, the activity change, negative = inhibition is -96.6% (active).
Next, `C=C(NC(=O)C(=C)NC(=O)c1csc(C2=N[C@H]3c4csc(n4)[C@H]4NC(=O)c5csc(n5)[C@H]([C@@](C)(O)[C@@H](C)O)NC(=O)[C@H]5CSC(=N5)/C(=C/C)NC(=O)[C@H]([C@@H](C)O)NC(=O)c5csc(n5)[C@]3(CC2)NC(=O)[C@H](C)NC(=O)C(=C)NC(=O)[C@H](C)NC(=O)[C@H](C(C)CC)N[C@@H]2C=Cc3c([C@H](C)O)cc(nc3[C@H]2O)C(=O)O[C@@H]4C)n1)C(N)=O` (stereo partly drawn): -5.27% (inactive).
`COc1ccc(/C=C\c2cc(OC)c(OC)c(OC)c2)cc1OP(=O)(O)O`: the activity change, negative = inhibition was -67.2% (inactive).
For the compound `N#Cc1cc(I)c(O)c([N+](=O)[O-])c1`, the activity change, negative = inhibition is 10.2% (inactive).
The value for `COc1cc(F)c(C(C)C)cc1-c1ccc(C(F)(F)F)cc1CN1C(=O)O[C@H](c2cc(C(F)(F)F)cc(C(F)(F)F)c2)[C@H]1C` was 13.2% (inactive); that for `COc1cc(OC)cc(OC)c1` was 10% (inactive); that for `NC(=O)c1cnc(N[C@@H]2CCCC[C@@H]2N)nc1Nc1cccc(-n2nccn2)c1` was -82.6% (active) and -7.89% (inactive).
With `COc1cc(O)c2c(=O)c(OC)c(-c3ccc(OC)c(OC)c3)oc2c1`, the activity change, negative = inhibition is 3.09% (inactive).
Next, `N[C@H](C(=O)O)[C@H](O)c1ccc(O)c(O)c1`: -6.51% (inactive).
As to `CC1(C)CCC(CN2CCN(c3ccc(C(=O)NS(=O)(=O)c4ccc(NCC5CCOCC5)c([N+](=O)[O-])c4)c(Oc4cnc5[nH]ccc5c4)c3)CC2)=C(c2ccc(Cl)cc2)C1`, the activity change, negative = inhibition was -89.7% (active).
For the compound `CC(C)(C)NC[C@@H](O)COc1nsnc1N1CCOCC1`, the activity change, negative = inhibition is 15.6% (inactive) and -4.63% (inactive).
Consider `CO/N=C(/C(=O)NC1C(=O)N2C(C(=O)O)=C(C[N+]3(C)CCCC3)CSC12)c1csc(N)n1` (stereo not drawn), for which the activity change, negative = inhibition was 6.5% (inactive).
As to `COc1cc2c(cc1OC(C)C)[C@H](c1ccc(Cl)cc1)N(c1ccc(N(C)CC3CCC(N4CCN(C)C(=O)C4)CC3)cc1)C(=O)C2` (stereo partly drawn), the activity change, negative = inhibition was -56.4% (inactive).
As for `N[C@H](C(=O)O)[C@@H]1CC(Cl)=NO1`, the activity change, negative = inhibition was -72.2% (active).
Consider `O=C(OC1C(OC(=O)c2cccnc2)C(OC(=O)c2cccnc2)C(OC(=O)c2cccnc2)C(OC(=O)c2cccnc2)C1OC(=O)c1cccnc1)c1cccnc1` (stereo not drawn), for which the activity change, negative = inhibition was -4.81% (inactive) and 13.2% (inactive).
For the compound `CCCCCCCC/C=C/CCCCCCCC(=O)NCc1ccc(O)c(OC)c1`, the activity change, negative = inhibition is 6.46% (inactive).
Take `Cc1cn([C@@H]2C[C@@H](O)[C@H](CO)O2)c(=O)[nH]c1=O`: the activity change, negative = inhibition is -2.77% (inactive).
Next, `O=C(O)c1ccc2c(c1)nc(Nc1cccc(Cl)c1)c1ccncc12`: -81.6% (active); `C=CC(C)(C)c1[nH]c2ccccc2c1C1C(=O)C(=O)C(c2c[nH]c3c(CC=C(C)C)cccc23)C(=O)C1=O` (stereo not drawn): 6.09% (inactive).
As to `CNC(=O)c1ccc(C)c(-n2c(C)cc(OCc3ccc(F)cc3F)c(Br)c2=O)c1`, the activity change, negative = inhibition was 9.8% (inactive).
Take `O=C(Nc1cc2cc[nH]c2cn1)c1ccccc1`: the activity change, negative = inhibition is -32.1% (inactive).
Turning to `COc1ccc(-c2oc3ccccc3c(=O)c2O)cc1OC`, the activity change, negative = inhibition is 17.9% (inactive).
Take `C#C[C@]1(OC(C)=O)CC[C@H]2[C@@H]3CCC4=C[C@@H](OC(C)=O)CC[C@@H]4[C@H]3CC[C@@]21C`: the activity change, negative = inhibition was -38.3% (inactive) and 1.4% (inactive).
The value for `CNC(=O)[C@@H](c1ccccc1)N1CCc2cc(OC)c(OC)cc2[C@@H]1CCc1ccc(C(F)(F)F)cc1` was 7.93% (inactive).
Turning to `C=C[C@@H]1C[C@]1(NC(=O)[C@@H]1C[C@@H](Oc2ncc(OC)c3ccc(Cl)cc23)CN1C(=O)[C@@H](NC(=O)OC(C)(C)C)C(C)(C)C)C(=O)NS(=O)(=O)C1CC1`, the activity change, negative = inhibition is -73.7% (active).
Next, `NC(=S)N=Nc1ccc(NN=C(N)N)cc1`: 5.33% (inactive); `COc1ccc(-c2cc(=O)c3c(O)cc(O[C@@H]4O[C@@H](CO[C@@H]5O[C@H](C)[C@@H](O)[C@H](O)[C@H]5O)[C@H](O)[C@@H](O)[C@H]4O)cc3o2)cc1O`: 6.66% (inactive).
With `CC(=O)N(O)[C@@H]1c2cc(C#N)ccc2OC(C)(C)[C@H]1O`, the activity change, negative = inhibition was -86% (active) and 7.72% (inactive).
Take `O=C(NC1CCN(CCCCC2(C(=O)NCC(F)(F)F)c3ccccc3-c3ccccc32)CC1)c1ccccc1-c1ccc(C(F)(F)F)cc1`: the activity change, negative = inhibition is -89% (active).
Next, `CCOCc1nc2c(N)nc3ccccc3c2n1CC(C)(C)O`: 18.1% (inactive).
Turning to `C[C@H](NC(=O)/C(C#N)=C/c1cccc(Br)n1)c1ccccc1`, the activity change, negative = inhibition is -73.9% (active).
Regarding `CCCSc1nc(N[C@@H]2C[C@@H]2c2ccc(F)c(F)c2)c2nnn([C@@H]3C[C@H](OCCO)[C@H](O)[C@H]3O)c2n1`, the activity change, negative = inhibition was 5.35% (inactive).
On to `C=C1C(=O)O[C@H]2[C@H]1CC/C(C)=C\CC[C@@]1(C)O[C@@H]21`, for which the activity change, negative = inhibition is 7.41% (inactive).
For the compound `Cc1cc(C)c(/C=C2\C(=O)Nc3ccccc32)[nH]1`, the activity change, negative = inhibition was 12.4% (inactive) and 24.8% (inactive).
Regarding `COc1cccc(CCc2ccccc2OCC[C@@H]2C[C@@H](O)CN2C)c1`, the activity change, negative = inhibition was -6.08% (inactive) and -38.5% (inactive).
The value for `CCCS(=O)(=O)Nc1ccc(F)c(C(=O)c2c[nH]c3ncc(Cl)cc23)c1F` was -26.4% (inactive).
In the case of `CC1(COc2ccc(CC3SC(=O)NC3=O)cc2)CCCCC1` (stereo not drawn), the activity change, negative = inhibition is 54.6% (inactive) and 38.2% (inactive).
For the compound `O=C(O)c1cccnc1Nc1cccc(C(F)(F)F)c1`, the activity change, negative = inhibition is 5.33% (inactive) and 7.04% (inactive).
Consider `C[C@@H](O)CNC(C)(C)CC(=O)N[C@@H]1CCc2ccccc2N(Cc2ccc(-c3ccccc3-c3nn[nH]n3)cc2)C1=O`, for which the activity change, negative = inhibition is 8.07% (inactive).
As to `CCCCCCCCCCCC[N+](C)(C)CCOc1ccccc1`, the activity change, negative = inhibition is 14.1% (inactive).
As to `Cc1cccc(Nc2nc(-c3ccncc3)cs2)c1`, the activity change, negative = inhibition was 107% (inactive).
As to `C=CC(=O)Nc1cccc(Nc2nc(Nc3ccc(NC4CN(CCF)C4)cc3OC)ncc2C(F)(F)F)c1`, the activity change, negative = inhibition was -9.1% (inactive).
Next, `Cc1oc(=O)oc1COC(=O)C1=C([C@H]2CCCO2)S[C@@H]2[C@@H]([C@@H](C)O)C(=O)N12`: 16.9% (inactive); `O=C(O)c1c(Sc2ccccc2)c2cc(Cl)ccc2n1Cc1ccc(Cl)cc1`: -5.44% (inactive) and 8.39% (inactive); `O=C(O)CCc1c(C(=O)O)[nH]c2cc(Cl)cc(Cl)c12`: 12.5% (inactive).
Turning to `C[C@H](N)C(=O)N[C@@H](C)P(=O)(O)O`, the activity change, negative = inhibition was 9.38% (inactive).
Consider `CN(C)CCOc1ccc(/C(=C(/CCCl)c2ccccc2)c2ccccc2)cc1`, for which the activity change, negative = inhibition was -77.6% (active) and -84.8% (active).
For `COc1ccc(CCN(C)CCCC(C#N)(c2cc(OC)c(OC)c(OC)c2)C(C)C)cc1OC` (stereo not drawn), the activity change, negative = inhibition was 41.7% (inactive).
In the case of `Nc1c2ccccc2nc2ccccc12`, the activity change, negative = inhibition is -47.3% (inactive) and -70.8% (active) and 3.45% (inactive).
For `CCC1OC(=O)[C@H](C)C(=O)[C@H](C)[C@@H](OC2O[C@H](C)C[C@H](N(C)C)[C@H]2O)[C@](C)(OC)C[C@@H](C)C(=O)[C@H](C)[C@H]2N(CCCCn3cnc(-c4cccnc4)c3)C(=O)O[C@@]12C` (stereo partly drawn), the activity change, negative = inhibition was -5.19% (inactive).
For `C=C1/C(=C\C=C2/CCC[C@]3(C)[C@@H]([C@H](C)/C=C/C=C/C(O)(CC)CC)CC[C@@H]23)C[C@@H](O)C[C@@H]1O`, the activity change, negative = inhibition is 17.9% (inactive).
Next, `O=C(O)CCCCN(CCc1ccccc1OCc1ccc(CCc2ccccc2)cc1)Cc1ccc(C(=O)O)cc1`: 10.8% (inactive); `CCOC(=O)C1=C(C)NC(C)=C(C(=O)OC)C1c1cccc([N+](=O)[O-])c1` (stereo not drawn): 3.95% (inactive) and 4.34% (inactive); `CC(C)c1nc(CN(C)C(=O)N[C@@H](CCN2CCOCC2)C(=O)N[C@H](CC[C@H](Cc2ccccc2)NC(=O)OCc2cncs2)Cc2ccccc2)cs1`: -16.7% (inactive).
As for `COc1ccc(CCNCC(O)COc2cccc(C)c2)cc1OC` (stereo not drawn), the activity change, negative = inhibition was 9.54% (inactive).
